Screens as filed in PubChem BioAssay.
HIF act = HIF pathway transcriptional activation | hit rate 0.32% among 300,000 | U2OS HRE-luciferase reporter, luminescence; normalized: DMSO 0%, desferrioxamine 100% | activation, % at 7.5 µM (by protocol);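 active = mean activation of at least 10% of the iron chelator positive control signal, with at least half of replicates also reaching 10%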
AHR act = activators of human aryl hydrocarbon receptor; AID 2796; hit rate 2.5% among 320,000; AHR-responsive luciferase reporter cells, luminescence; P35869; activation, % at 5 µM; in the data active = activation above about 47%;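 note: 0% = vehicle wells and 100% = reference agonist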
Platelet DG rel = modulates dense granule release in human platelets | human platelet-rich plasma, SFLLRN dense granule ATP release, luminescence | inhibition, %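 (compounds screened at 7.5 µM in platelet-rich plasma)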 | hit rate 0.22% among 300,000 | AID 1663;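 active = mean replicate score, as percent of positive control, at or above 50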
PolyA inh = blocks polyadenylation in yeast reporter cells | S. cerevisiae SKY197-pL101 polyadenylation reporter, beta-gal luminescence; efflux-impaired pdr1/pdr3 knockout yeast; score 100 = 6 SD above DMSO | activity score, % at 12 µM | hit rate 0.02% among 300,000 | AID 1875;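 active = lowest replicate activity score at least 50, where 100 means six control SD above control mean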;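 note: yeast exposed to compound for 9 h at 30 °C; higher score means more reporter readthrough which indicates perturbed polyadenylation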
p-CIP stab down = p/CIP protein destabilization | hit rate 0.01% among 290,000 | decrease of EGFP signal, % at 10 µM | Q05BA5 | F442A p/CIP-EGFP cells, EGFP fluorescence, 16 h;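 active = EGFP signal decrease of at least 30% at 10 µM or well 3 SD below plate mean, unless failing retest; inactive = the rest, including hits failing retest or dose response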
Target sequence (Q05BA5 1-1403): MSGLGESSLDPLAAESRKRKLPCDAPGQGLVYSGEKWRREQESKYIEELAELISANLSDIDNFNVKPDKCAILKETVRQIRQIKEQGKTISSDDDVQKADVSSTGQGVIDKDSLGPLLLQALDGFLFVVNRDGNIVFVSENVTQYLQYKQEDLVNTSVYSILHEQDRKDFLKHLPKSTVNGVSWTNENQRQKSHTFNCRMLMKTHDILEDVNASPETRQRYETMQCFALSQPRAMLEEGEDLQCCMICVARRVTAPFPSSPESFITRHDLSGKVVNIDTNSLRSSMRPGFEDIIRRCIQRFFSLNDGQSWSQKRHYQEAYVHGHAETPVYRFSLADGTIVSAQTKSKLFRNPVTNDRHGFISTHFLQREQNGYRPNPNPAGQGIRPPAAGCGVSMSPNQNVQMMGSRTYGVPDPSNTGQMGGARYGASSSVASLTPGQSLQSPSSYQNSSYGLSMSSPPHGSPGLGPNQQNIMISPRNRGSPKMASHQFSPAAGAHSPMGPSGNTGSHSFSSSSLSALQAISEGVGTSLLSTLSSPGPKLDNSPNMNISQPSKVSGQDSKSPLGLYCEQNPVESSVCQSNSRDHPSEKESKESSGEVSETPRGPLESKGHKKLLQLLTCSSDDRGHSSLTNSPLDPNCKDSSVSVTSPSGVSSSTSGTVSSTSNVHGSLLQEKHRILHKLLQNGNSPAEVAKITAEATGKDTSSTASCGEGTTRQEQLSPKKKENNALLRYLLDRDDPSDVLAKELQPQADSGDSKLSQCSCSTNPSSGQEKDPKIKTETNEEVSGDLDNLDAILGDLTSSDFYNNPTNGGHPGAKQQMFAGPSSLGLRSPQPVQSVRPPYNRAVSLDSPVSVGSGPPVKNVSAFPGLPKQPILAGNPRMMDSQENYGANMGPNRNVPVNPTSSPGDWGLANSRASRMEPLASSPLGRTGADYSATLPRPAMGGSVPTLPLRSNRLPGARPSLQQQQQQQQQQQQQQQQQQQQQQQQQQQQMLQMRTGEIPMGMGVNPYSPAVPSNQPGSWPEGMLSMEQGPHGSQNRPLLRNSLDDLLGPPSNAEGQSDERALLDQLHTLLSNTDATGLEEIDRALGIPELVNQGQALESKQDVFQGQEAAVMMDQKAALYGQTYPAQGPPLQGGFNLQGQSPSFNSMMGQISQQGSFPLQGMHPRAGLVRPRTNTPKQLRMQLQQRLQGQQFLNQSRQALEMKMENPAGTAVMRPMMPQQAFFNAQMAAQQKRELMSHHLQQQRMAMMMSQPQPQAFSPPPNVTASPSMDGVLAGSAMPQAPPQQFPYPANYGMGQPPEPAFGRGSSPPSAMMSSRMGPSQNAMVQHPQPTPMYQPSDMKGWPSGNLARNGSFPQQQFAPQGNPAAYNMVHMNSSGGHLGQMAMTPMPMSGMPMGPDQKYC
* hit, by the source's call; ? = inconclusive; . = no result shown. Only some compounds are listed: those with a hit (about 2.8% of all), similar ones and a draw of the others.

SMILES	HIF act	AHR act	Platelet DG rel	PolyA inh	p-CIP stab down
O=C(Nc1cccc(-c2csc(Nc3ccc(Cl)cc3)n2)c1)c1cc([N+](=O)[O-])cc(C(F)(F)F)c1	0.7	55.9*	0.5	-7.0	30.0
COc1ccccc1NC(=O)c1c([N+](=O)[O-])cnn1C	0.3	61.2*	3.3	-0.9	-7.7
CC(C)C(c1nnnn1Cc1cccs1)N1CCN(C(=O)c2ccco2)CC1 (centres undefined)	-0.2	-2.5	-11.4	13.8	-16.7
Clc1ccc(-c2nnc(-c3ccccc3Cl)o2)cc1	0.0	48.6*	-11.7	-15.2	4.6
Fc1ccc(-c2nc3ccccn3c2NCc2ccc3c(c2)OCO3)cc1	1.3	33.1	-1.8	-6.3	-20.8
COCCCn1c(=NC(=O)c2ccncc2)c(C#N)cc2c(=O)n3cccc(C)c3nc21	0.1	58.9*	1.0	-4.6	-5.3
Cc1cc(C)cc(NC2=NC3(CCCCC3)N=C(N)N2)c1	0.7	55.7*	1.3	1.0	-3.9
Cc1ccc(N(CC(=O)NC2CCCC2)C(=O)CCC(=O)Nc2nc(C)cs2)cc1	-23.5	2.9	-6.7	1.3	1.7
COc1ccccc1NC(=O)c1c([N+](=O)[O-])c(C(C)(C)C)nn1C	0.1	7.3	3.1	-12.3	13.4
Cc1cc2cc(C)c(NCCNC(=O)c3ccccc3)nc2cc1C	0.1	63.3*	-0.2	8.5	-8.5
CC(C)(C)[C@@H]1CCC(=O)N(CC[C@H](Sc2ccc(Br)cc2)c2ccccc2)CC1	.	-0.1	.	.	.
O=C(NCCCN1CCOCC1)c1cc(-c2ccccc2)on1	28.1*	11.0	-6.4	7.6	-11.4
COc1ccc(NC(=S)N2CCC(c3nc4ccccc4[nH]3)CC2)c(OC)c1	-0.1	1.0	-5.6	3.0	-8.0
CCCn1c(=N)c(C(=O)NC2CCCC2)cc2c(=O)n3cccc(C)c3nc21	-0.1	56.9*	-1.2	-5.3	3.9
CCn1ncc(C(=O)Nc2ccc(F)cc2)c1C	4.8	59.8*	2.5	-5.4	.
O=C(Nc1cccc(-c2cn3cccnc3n2)c1)c1ccc(Br)o1	0.4	72.2*	-8.6	-5.4	-9.7
CCCCNC(=O)Nc1ccc(Br)cn1	1.0	51.8*	53.0*	3.2	2.2
N#Cc1c(C(F)(F)F)cc(-c2ccccc2)nc1SCCN1CCOCC1	0.4	55.4*	-4.5	-7.3	-10.8
COc1ccccc1Nc1ncnc2c1c(C)c(C)n2CCO	0.6	.	2.2	0.0	4.1
Nc1c(C(=O)Nc2ccc(F)cc2)sc2nc(-c3ccco3)ccc12	0.3	72.2*	0.3	-8.5	-12.6
Cn1ccc2cc(-c3csc(N4CCC(C(N)=O)CC4)n3)ccc21	.	0.8	.	.	.
Cc1ccc(NC(=O)c2ccc(F)cc2F)cc1NS(C)(=O)=O	0.3	61.2*	8.6	10.6	-9.9
COc1ccc(CN(C)C(=O)CCCNC(=O)c2ccc(Cl)cc2)cc1	-1.2	-0.8	8.8	-10.5	3.1
Fc1cccc(/C=N/Nc2nncc3ccccc23)c1	0.2	55.3*	23.8	1.1	-3.2
N#Cc1ccc(OCC(=O)Nc2nc(-c3cccnc3)cs2)cc1	.	48.6*	.	.	.
SMILES	HIF act	AHR act	Platelet DG rel	PolyA inh	p-CIP stab down
CCc1ccc(Nc2n[n+](-c3ccccc3)c(-c3ccc(SC)cc3)s2)cc1	3.9	24.4	6.7	0.3	-1.8
COc1ccccc1C(=O)N/N=C/c1ccc(Cl)s1	1.5	48.8*	-9.7	-4.5	-10.0
CCOC(=O)N1CCN(CC(=O)N2CCC(C(N)=O)CC2)CC1	-0.5	-0.1	58.8*	9.8	-7.4
Cc1ccc(S(=O)(=O)N2CCOC23CCN(C(=O)c2cc(Cl)ccc2Cl)CC3)cc1	70.1*	1.3	4.3	-10.3	-11.0
COc1ccc(OC)c(Nc2nc(-c3sc(NC(=O)c4ccccc4)nc3C)cs2)c1	1.2	54.5*	-0.2	-5.9	-8.6
O=C(NC(=O)c1ccccc1)Nc1ccc(Cl)cn1	0.1	14.4	-1.5	-13.8	-9.7
O=C(/C=C/c1ccc([N+](=O)[O-])cc1)N(c1ccccn1)C1CCCCC1	-0.4	3.0	5.4	-20.3	-31.0
O=C(CN(C(=O)CNC(=O)c1cccs1)c1cccc(F)c1)NC1CCCC1	-3.3	-0.8	-1.9	-2.6	-11.0
O=C(Nc1cccc(-c2nc3cccnc3s2)c1)c1cccnc1Cl	1.1	44.7	-2.8	2.8	-2.4
CCn1c(C)nc2cc(-c3nc4n(n3)Cc3ccccc3-4)ccc21	-6.2	-7.3	96.7*	1.6	-15.2
CC(=O)Nc1ccccc1	.	-1.1	.	.	.
O=C(Nc1ccc(CN2CCOCC2)cc1)c1ccc(-c2cccc(Cl)c2)o1	0.8	-4.2	-1.5	0.0	-21.9
CCS(=O)(=O)c1ncc(Cl)c(C(=O)Nc2ccccc2OC)n1	-9.8	35.0	25.0	-13.9	17.2
CCOCCCNc1ncnc2c1[nH]c1ccccc12	0.8	49.7*	1.2	0.2	-5.0
COc1ccc(NC(=S)NNc2ccc(C(=O)O)cc2)cc1	-33.5	4.3	-5.3	?	4.6
O=C(CSc1nc2ccc(Cl)cc2[nH]1)N1CCN(C(=O)c2ccco2)CC1	-0.2	24.8	14.8	16.8	-11.2
COc1ccc(-c2noc(Cn3cc(S(=O)(=O)N4CCCC4)ccc3=O)n2)cc1	.	3.2	.	.	.
O=C(NNC(=O)c1ccc(NC(=O)c2ccccc2)cc1)c1ccc(F)cc1	-1.6	0.9	-1.1	2.1	-4.2
CCc1nnc2n1N=C(c1ccc(OC)cc1)CS2	3.4	8.3	4.8	9.8	-10.5
O=C(NCc1nc2ncc(Br)cc2[nH]1)c1ccccc1	0.1	78.0*	-0.3	14.5	11.9
Cc1cccc(/C=N/NC(=O)c2c(-c3ccccc3)noc2C)c1O	16.1*	1.7	3.3	-1.6	-18.6
Nc1ccc(-c2nc3ccc(C(=O)O)cc3s2)cc1	-3.7	-4.0	14.3	-11.7	2.3
Clc1ccc(OCc2cn3ccccc3n2)c2ncccc12	2.2	48.9*	0.3	-28.5	2.9
CCc1ccc2c(c1)C1(NN=C(c3ccc(C)cc3)S1)C(=O)N2 (centres undefined)	1.0	54.6*	0.5	-20.0	-0.4
O=c1[nH]c(/C(Cl)=C/c2c(F)cccc2Cl)nc2cc(Cl)ccc12	0.2	57.9*	3.5	-1.2	-16.3
SMILES	HIF act	AHR act	Platelet DG rel	PolyA inh	p-CIP stab down
O=C(COc1ccccc1[N+](=O)[O-])Nc1cccnc1	3.6	-5.4	3.3	-19.6	3.3
O=C(Cc1nnc(NC(=O)c2ccccc2)s1)N/N=C/c1ccco1	-0.7	114.6*	-12.6	9.6	4.9
CNC(=O)c1[nH]cnc1C(=O)Nc1cccc(OC)c1	1.0	57.0*	-6.6	3.6	-7.7
Clc1ccc(OCCn2ccnc2)c(Cl)c1	-0.3	25.2	-10.6	-17.9	2.3
Cc1cccc(NC(=O)c2ccccc2NC(=O)c2ccco2)c1	-0.4	45.9	-2.8	4.1	-7.1
O=C(CSc1nc2ncc(Br)cc2[nH]1)Nc1ccc2c(c1)OCO2	.	50.1*	.	0.2	-1.0
